Only some compounds are listed: those with a hit (about 0.64% of all), similar ones and a draw of the others.
PvdQ acylase: P. aeruginosa PvdQ acylase inhibition; purified PvdQ acylase, fluorescence plate reader; inhibition, % at 10 µM; actives 0.063% (n = 340,000); AID 488965; in the data active = inhibition above about 30%, passing the limit was not always enough; inconclusive = no clear call, values can overlap the other calls
PDI turbidity: PDI (human) enzyme inhibition; PDI insulin aggregation turbidity, A650, 90 min; inhibition, % at 10 µM; actives 0.052% (n = 350,000);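 active = mean inhibition across replicates of 30% or more, whatever share of single replicates reach that level; inconclusive = mean inhibition below 30% while every single replicate reaches 30%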
AI-2 QS mod: Vibrio harveyi AI-2 quorum sensing modulation | Vibrio harveyi JMH597 AI-2 luminescence/OD600 ratio, 9 h; active compounds read low; strain lacks LuxN and CqsS sensors; 0 = neutral-control median | activity change, % at 7.5 µM | actives 0.4% (n = 300,000); in the data active = activity change below about -75%, passing the limit was not always enough; inconclusive = no clear call, values can overlap the other calls;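 note: luminescence divided by OD600 gain over 9 h not by final OD600 alone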
ERp5 block: blocks human ERp5 reductase activity on insulin | Q15084 | ERp5 insulin aggregation, absorbance 650 nm, 90 min | inhibition, % at 9.99 µM | actives 0.05% (n = 350,000);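 active = mean replicate inhibition above about 25%, with every replicate also reaching it, limit read from the data, passing the limit was not always enough; inconclusive = only one of those two criteria met; inactive = neither criterion met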
Target sequence (Q15084 whole entry, looked up): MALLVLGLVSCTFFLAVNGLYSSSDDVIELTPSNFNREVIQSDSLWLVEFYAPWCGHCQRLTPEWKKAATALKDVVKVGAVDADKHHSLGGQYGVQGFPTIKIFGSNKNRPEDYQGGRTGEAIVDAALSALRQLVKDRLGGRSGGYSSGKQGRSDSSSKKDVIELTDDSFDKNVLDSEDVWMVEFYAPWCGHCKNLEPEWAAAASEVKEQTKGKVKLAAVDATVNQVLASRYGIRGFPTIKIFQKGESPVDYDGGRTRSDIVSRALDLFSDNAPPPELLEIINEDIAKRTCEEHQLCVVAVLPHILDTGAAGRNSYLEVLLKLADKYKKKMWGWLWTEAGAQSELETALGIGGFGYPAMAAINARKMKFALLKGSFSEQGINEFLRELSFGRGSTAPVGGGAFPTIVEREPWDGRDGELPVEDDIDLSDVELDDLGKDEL
Vif inh: blocks HIV Vif function. HEK293T cells, Vif self-association by quenched fluorescence, imaging, 24 h. inhibition, % at 7.49 µM. actives 0.35% (n = 340,000). AID 602346; in the data active = inhibition above about 50%, passing the limit was not always enough; inconclusive = no clear call, values can overlap the other calls; inactive = below about 31%
Hits are given with their value; i = inactive; ? = inconclusive; nt = not tested or not shown.

SMILES | PvdQ acylase | PDI turbidity | AI-2 QS mod | ERp5 block | Vif inh
CN(C)CC(=O)Nc1ccc2c(c1)[C@@H]1C[C@H](CC(=O)N(C)C)O[C@@H](CO)[C@@H]1O2 | nt | nt | nt | i | nt
CC[C@]12c3[nH]c4cc(-c5ccco5)ccc4c3CCN1C(=O)[C@@H](CC(=O)NCc1ccc(OC)c(OC)c1)C[C@@H]2C(=O)N1CCN(C(=O)C2CC2)CC1 | i | 37 | nt | i | nt
O=C(O)CN1C(=O)/C(=C\c2ccc(OC(=O)c3ccco3)cc2)SC1=S | i | 43.1 | i | i | i
Nc1nc(Cl)nc2c1ncn2C1CC(O)C(CO)O1 (stereo not given) | i | i | -91 | i | i
CC(=O)N1CCN(CC(=O)Nc2ccccc2Sc2ccc(Cl)cc2)CC1 | i | i | i | i | i
Cc1nc(SCCc2ccccc2)[nH]c(=O)c1C | i | i | i | nt | i
O=C(N/N=C/c1cc(Br)cc(Br)c1O)c1ccncc1 | nt | nt | -84 | i | nt
CC(C)NC(=O)N(C)C[C@H]1Oc2ncc(C#CC3CCCC3)cc2C(=O)N([C@H](C)CO)C[C@@H]1C | nt | nt | nt | i | nt
C[C@H]1CN([C@@H](C)CO)S(=O)(=O)c2ccc(-c3ccccc3F)cc2O[C@H]1CN(C)Cc1cncnc1 | nt | nt | nt | i | nt
CC(=O)Oc1cc2c(cc1OC(C)=O)C(=O)CCCC2 | nt | i | nt | i | 57
CCc1ccc(-c2nc(CCl)cs2)cc1 | i | i | i | i | 100
C[C@H](CO)N1C[C@H](C)[C@H](CN(C)Cc2ccc(C(F)(F)F)cc2)Oc2ccc(NC(=O)Nc3cccc4ccccc34)cc2CC1=O | nt | nt | nt | 64.3 | nt
O=C(C[C@@H]1C=C[C@@H](NS(=O)(=O)c2cccc(F)c2)[C@H](CO)O1)NCc1ccc2c(c1)OCO2 | nt | nt | nt | i | nt
COc1ccc(-c2nnc(SCC(=O)NCc3ccco3)o2)cc1 | i | i | i | i | i
COc1cccc(NC(=S)NC(=O)/C=C/c2ccco2)c1 | i | i | i | i | 102.3
CCCNC(=O)Nc1ccc2c(c1)OC[C@H](C)N(C(C)=O)C[C@@H](C)[C@@H](OC)CN(C)C2=O | nt | nt | nt | i | nt
CCOCCCn1c(=N)c(C(=O)NCc2ccc3c(c2)OCO3)cc2c(=O)n3ccccc3nc21 | nt | nt | i | nt | nt
O=C(CCc1ccccc1)Nc1ccc(S(=O)(=O)N2CCCC2)cc1 | i | i | -89 | i | i
C[C@@H]1CCCCO[C@H](CN(C)C(=O)CCC(F)(F)F)[C@H](C)CN([C@@H](C)CO)C(=O)c2cc(NS(=O)(=O)c3ccc(Cl)cc3)ccc2O1 | nt | nt | nt | i | nt
Oc1cccc(C(Nc2nccs2)c2ccc3cccnc3c2O)c1 (stereo not given) | i | i | -85 | i | i
Cc1nnc(NC(=O)CSc2nnc(NC(=O)C(C)(C)C)s2)s1 | i | i | i | i | 75
COc1ccc2sc(N(CCCN(C)C)C(=O)c3ccc(S(=O)(=O)N4CCCc5ccccc54)cc3)nc2c1 | i | i | i | i | nt
O=C(COc1ccccc1)Nc1nnc(-c2ccccc2Cl)o1 | i | i | -79 | i | i
CC(=O)Nc1ccc(Cc2ccncc2)cc1 | i | i | i | nt | nt
c1ccc2c(-c3nnc(SCc4cn5ccccc5n4)o3)c[nH]c2c1 | i | i | i | nt | i
SMILES | PvdQ acylase | PDI turbidity | AI-2 QS mod | ERp5 block | Vif inh
O=C/C(=C\Nc1ccccn1)c1nc2cc(Cl)ccc2o1 | i | i | i | i | 61.0
C[C@H](CO)N1C[C@H](C)[C@H](CN(C)Cc2ccncc2)Oc2cc(C#CC(C)(C)O)ccc2S1(=O)=O | nt | nt | nt | i | nt
Cc1nc(SCc2ccc(Br)cc2)[nH]c(=O)c1C | i | i | nt | nt | 52
CCOc1ccc(Nc2ncnc3ccc([N+](=O)[O-])cc23)cc1 | 86 | i | nt | i | i
O=C(CCCOc1ccc(Br)cc1)NNC(=O)c1ccncc1 | i | i | i | i | 67
COc1ccc(/C=N/NS(=O)(=O)c2ccc(C)cc2)cc1 | i | i | -83 | i | i
CCOCC(=O)Nc1nc2ccc(OCC)cc2s1 | i | i | i | nt | i
CC(C)(C)NCC(O)COc1ccccc1C1CCCC1 (stereo not given) | i | i | nt | i | 52
O=C(/C=C/c1ccc(Br)cc1)NC(=S)NNC(=O)c1ccco1 | i | i | -100 | nt | i
Cc1ccc(S(=O)(=O)NCC[C@@H]2CC[C@@H](NC(=O)CC3CC3)[C@@H](CO)O2)cc1 | nt | nt | nt | i | nt
O=C(/C=C/c1cccc([N+](=O)[O-])c1)c1ccc([N+](=O)[O-])o1 | i | i | i | i | ?
COc1cc(-c2cnc3c(NC=O)cc(-c4ccccc4)cn23)cc(OC)c1OC | nt | i | nt | i | 74.2
CCOCC(=O)Nc1nc2ccc(C)cc2s1 | 32 | i | i | nt | i
COCC(=O)N1[C@H](CO)[C@@H](c2ccccc2)C12CN(C(=O)c1cccnc1)C2 | nt | nt | nt | i | nt
C[C@H](CO)N1C[C@H](C)[C@H](CN(C)Cc2ccc3c(c2)OCO3)Oc2ccc(NC(=O)Cn3cnnn3)cc2C1=O | nt | nt | nt | i | nt
NNC(=O)c1oc2nc(-c3ccccc3)cc(-c3ccccc3)c2c1N | i | i | i | i | 71
COc1cc(N2CCCC2)c(OC)cc1/C=C(/C#N)c1ccc(Br)cc1 | i | i | i | nt | i
C[C@@H]1CN([C@H](C)CO)C(=O)c2cc(NC(=O)Nc3ccc(F)cc3)ccc2O[C@H]1CN(C)Cc1ccc(-c2ccccc2)cc1 | nt | nt | nt | 51 | nt
O=C(C[C@@H]1CC[C@@H]2[C@H](COC[C@@H](O)CN2CCC(F)(F)F)O1)N1CCC(Cc2ccccc2)CC1 | nt | nt | nt | i | nt
COc1ccc(S(=O)(=O)N(C)C[C@@H]2Oc3c(NS(=O)(=O)c4ccc(C)cc4)cccc3C(=O)N([C@@H](C)CO)C[C@@H]2C)cc1 | nt | nt | nt | i | nt
Cc1ccccc1OCC(=O)Nc1ccc(S(=O)(=O)N2CCCC2)cc1 | i | i | -79 | i | i
Fc1ccc(NCc2n[nH]c(=S)n2Cc2ccccc2)cc1 | i | i | i | i | 62.3
C[C@H]1CN([C@@H](C)CO)S(=O)(=O)c2ccc(-c3ccncc3)cc2O[C@@H]1CN(C)C(=O)c1ccc2c(c1)OCO2 | nt | nt | nt | i | nt
O=CNC1c2ccccc2CCc2ccccc21 | i | i | nt | i | 61
CC=Cc1ccc2n(c1=O)C[C@@H]1[C@@H](CO)[C@H](C(=O)NC3CCCC3)N[C@H]21 (mixture of isomers) | nt | nt | nt | i | nt
O=C(Cc1cccs1)NNC(=S)NC(=O)c1ccco1 | i | i | -84 | i | i
Cc1c(Cl)cccc1NC(=O)CC(C(=O)O)C1CCCO1 (stereo not given) | i | i | i | nt | 98
Cc1ccc(NS(=O)(=O)c2ccc(NC(=O)c3cccs3)cc2)c(C)c1 | i | i | i | i | i
